# In PMC5540273 (PLoS ONE, 2017):
# Assays:
# Conditions in all cases: concentration: 1 μM, replicates: in singlicate; n = 1
# [1] = test system: PFTAIRE2
# [2] = test system: T1, PFTK1
# T1 construct: gene CDK14
# [3] = test system: PHKG1
# [4] = test system: PHKG2
# [5] = test system: PIK3C2B
# [6] = test system: PIK3C2G
# [7] = test system: PIK3CA
# [8] = test system: PIK3CB
# [9] = test system: PIK3CD
# [10] = test system: PIK3CG
# [11] = test system: T2, PIK4CB
# T2 construct: gene PI4KB
# [12] = test system: PIKFYVE
# [13] = test system: PIM1
# [14] = test system: PIM2
# [15] = test system: PIM3
# [16] = test system: PIP5K1A
# [17] = test system: PIP5K1C
# [18] = test system: PIP5K2B
# [19] = test system: T3, PIP5K2C
# T3 construct: gene PIP4K2C
# [20] = test system: T4, PKAC-alpha
# T4 construct: gene PRKACA
# 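Note: KINOMEscan kinase panel screen.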
Compound,%Inh [1] [%],%Inh [2] [%],%Inh [3] [%],%Inh [4] [%],%Inh [5] [%],%Inh [6] [%],%Inh [7] [%],%Inh [8] [%],%Inh [9] [%],%Inh [10] [%],%Inh [11] [%],%Inh [12] [%],%Inh [13] [%],%Inh [14] [%],%Inh [15] [%],%Inh [16] [%],%Inh [17] [%],%Inh [18] [%],%Inh [19] [%],%Inh [20] [%]
Cn1cnc2c(N)ncnc21 [SKF-97623],0,0,0,0,0,0,0,0,0,4,10,44,5,0,0,30,0,14,33,0
c1ccc(-c2ccnc3[nH]ccc23)cc1 [SB-693578],9,9,0,0,0,0,0,0,0,0,4,11,0,0,0,40,28,4,18,0
CS(=O)(=O)CCNCc1nc(-c2ccc3ncnc(Nc4ccc5c(cnn5Cc5ccccc5)c4)c3c2)cs1.Cl.Cl [GW569716],0,6,0,0,53,0,0,0,1,0,59,0,21,0,0,46,58,19,41,0
Cc1ccccc1Cn1ccn2c(=O)cc(N3CCOCC3)nc12 [GSK2269905],0,12,0,0,0,0,0,99.9,57,0,9,0,17,0,0,0,11,12,10,0
COc1ccc(Nc2nccc(-c3ccc(NC(=O)c4cc5cc(F)ccc5[nH]4)cc3)n2)cc1 [GSK1229496],0,13,0,0,0,0,0,0,0,2,0,0,0,0,0,37,54,17,41,0
CC(C)c1ccc(O)cc1Nc1ccnc2ccc(C(F)(F)F)cc12 [GW482059],1,0,0,0,0,15,0,0,25,0,45,1,19,0,0,0,0,7,0,0
Cc1cnc(N)c(/C=C/c2cncc(C(=O)NCCc3ccc(Cl)cc3Cl)c2)c1.Cl [GSK190937],0,9,0,19,0,2,0,1,0,4,0,0,12,0,0,39,35,21,47,–
COc1ccc(CSc2nnc(-c3ccc4nccn4c3)o2)cc1C(F)(F)F,0,4,0,0,21,12,15,11,29,32,0,0,6,9,0,2,0,43,0,10
Cc1ccccc1-c1cc(-c2c[nH]nc2-c2ccccn2)ccn1 [GW680061],0,0,0,0,0,0,0,0,4,0,0,0,0,0,0,12,39,15,28,0
Cc1ccc(NC(=O)c2ccc(Cl)cc2)cc1-c1ccc(C(=O)Nc2ccncc2)cc1 [GSK1398467],0,0,0,16,0,0,0,0,0,0,0,0,0,0,0,0,45,0,33,0
Cl.Cl.Cl.N#Cc1ccc(CCNc2nccc(-c3cccc(CN4CCNCC4)c3)n2)cc1 [GSK2137462],16,14,25,23,0,0,1,13,0,12,26,0,20,0,13,0,0,0,11,13
CC[C@@H]1CO[C@H](C(=O)Nc2ccccc2)CN1c1cc(-c2ccc3c(N)n[nH]c3c2)nc(NC)n1 [GSK2376236],23,28,0,11,0,0,0,0,0,6,33,0,14,0,3,0,39,3,3,74
O=C(Nc1n[nH]c2nc(-c3cccs3)c(Br)cc12)C1CC1 [SB-735297],18,14,0,0,0,0,0,22,0,10,12,2,0,0,0,15,0,0,0,0
Cc1ccc(NC(=O)Nc2ccc(Cl)cc2)cc1-c1ccc(C(=O)Nc2ccncc2)cc1 [GSK1398472],0,12,0,0,0,0,0,36,0,0,5,0,9,0,0,11,41,12,2,7
COc1cccc(C2=C(Nc3cc(Cl)c(O)c(Cl)c3)C(=O)NC2=O)c1 [SB-390767],8,0,0,0,0,0,0,0,0,0,21,0,0,0,0,0,66,15,15,0
Cn1cncc1-c1cc2c(Nc3ccc(OCc4ccccc4)cc3)ncnc2cn1 [GW281179],9,20,4,0,24,0,0,0,0,0,0,18,0,0,0,0,23,0,26,0
O=c1cc(N2CCOCC2)nc2n(Cc3ccccc3F)ccn12 [GSK2297428],0,23,0,0,2,0,6,94.5,32,24,0,0,0,0,0,6,31,19,0,0
COc1cccc(NC(=O)Nc2ccc(C)c(-c3ccc(C(=O)Nc4ccncc4)cc3)c2)c1 [GSK1398474],27,0,0,17,100,0,99.9,0,0,99.9,0,0,15,0,22,0,0,0,0,17
CCCCc1nn2ncccc2c1-c1ccnc(NC2CC2)n1 [GW684374],13,18,0,0,0,0,0,0,0,0,35,0,0,0,0,0,36,0,75,0
Fc1ccc(-c2nn3cccc(F)c3c2-c2ccncc2)cc1 [GW475620],0,20,0,0,0,15,0,0,25,0,0,28,0,0,0,0,28,19,0,11
COC(=O)C(Cc1ccccc1)NC(=O)NC1CCN(c2ccnc(Nc3ccc(F)cc3)n2)C1 (centres unmarked) [GSK1379714],14,0,2,0,0,73,0,0,27,1,7,22,0,0,0,45,35,30,36,0
